An excerpt weighted towards active compounds, which were near 2.2% of everything screened.
BaF3 parental: parental Ba/F3 cell viability inhibition, counter-screen for JAK2V617F inhibitor project, murine pro-B, CellTiter-Glo luminescence; CellTiter-Glo ATP luminescence; inhibition, % at 5.6 µM; hit rate 1.1% among 220,000; AID 1486, 2009;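 active means inhibition above a per-campaign cutoff, the mean inhibition of all tested compounds plus 3 SD, cut at about 27% in these data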
Ba/F3 V617F tox: reduced viability of JAK2V617F-dependent Ba/F3 cells, primary screen, JAK2V617F inhibitor project, cell-based, Ba/F3 EpoR-JAK2V617F, luminescence. hit rate 1.1% among 220,000. inhibition, % at 5.6 µM. ATP luminescence;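 active means inhibition above the campaign mean plus 3 SD over all tested compounds, cut at about 24% in these data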;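 further: cytokine-independent growth of Ba/F3 cells driven by EpoR plus mutant JAK2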
APP 5UTR inh: inhibitors of APP translation via 5'UTR reporter, primary screen, APP 5'UTR luciferase, SH-SY5Y cells; SH-SY5Y APP 5'UTR-luciferase reporter, luminescence; inhibition, % at 2 µM; hit rate 0.82% among 190,000;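 active means inhibition above a set limit, derived from the sample mean plus 3 SD, cut at about 45% in these data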
IEC-6 tox: cytotoxicity in IEC-6 intestinal epithelial cells, primary screen, cytotoxicity control for KLF5 inhibitor project, cell-based, luminescence; IEC-6 cytotoxicity, luminescence viability; AID 1825, 2009; hit rate 0.78% among 290,000; inhibition, % at 5 µM; in the data active means inhibition above about 22%
KLF5 inhibitor: KLF5 expression inhibitors, primary screen, DLD-1 cells, luminescence. DLD-1 KLF5 promoter-luciferase reporter. inhibition, % at 5 µM. AID 1700, 2009. hit rate 0.23% among 290,000;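 active means inhibition above a per-plate limit of that plate's mean compound inhibition plus 3 SD, cut at about 60% in these data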;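 further: higher means less KLF5 promoter-driven luciferase light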
aSyn 5UTR inh: MLPCN primary screen, SNCA 5' untranslated region | alpha-synuclein 5'UTR reporter, inhibitor activity | inhibition, % (tested at 7.5 µM) | hit rate 0.82% among 300,000 | AID 1813, 2009; in the data active means inhibition above about 60%;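 further: H4 neuroglioblastoma cells stably carrying SNCA 5'UTR luciferase fusion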
Of the large screens only hits and unclear results are named; the others gave an inactive call.

NS(=O)(=O)c1cc(C(=O)NCC2CCCCC2)ccc1Cl	none (no result: BaF3 parental, Ba/F3 V617F tox, APP 5UTR inh)
Fc1ccc(-c2csc3[n+]2CCS3)cc1	none
NCCOc1ccc(C2CCCCC2)cc1	aSyn 5UTR inh 71
COCCn1c(SCc2ccc(F)cc2)nc2c1c(=O)[nH]c(=O)n2C	none (no result: BaF3 parental, Ba/F3 V617F tox, APP 5UTR inh)
CC(C)(C)c1ccc(C(O)CCCN2CCC(C(O)(c3ccccc3)c3ccccc3)CC2)cc1 (stereo not given)	aSyn 5UTR inh 111
CCCN(CCC)S(=O)(=O)c1ccc(C(=O)Nc2nnc(-c3cc(OC)cc(OC)c3)o2)cc1	aSyn 5UTR inh 82
COc1cccc(C(=O)NCC(=O)NCc2cc(=O)n(C)c(=O)n2C)c1	none (no result: BaF3 parental, Ba/F3 V617F tox, APP 5UTR inh)
O=C(Nc1ccccc1N1CCCCC1)c1ccc(-c2ccc(Cl)cc2)o1	APP 5UTR inh 84.0, aSyn 5UTR inh 99.1
Cc1noc(C)c1COc1ccc(CC(=O)NCc2ccccc2)cc1	BaF3 parental 73, Ba/F3 V617F tox 72, APP 5UTR inh 86, IEC-6 tox 79, aSyn 5UTR inh 72
O=C(NCc1cccc(Cl)c1)c1cc(COc2ccc3ncccc3c2)on1	none
CCOC(=O)c1cnc(-n2nc(C)cc2C)nc1NNc1ncc(-c2ccccc2)cn1	aSyn 5UTR inh 83 (no result: APP 5UTR inh)
O=C(Oc1ccc(Br)cc1C(=S)N1CCCCC1)c1cc([N+](=O)[O-])cc([N+](=O)[O-])c1	APP 5UTR inh 49.8
BrC(=C\c1ccccc1)/C=N/Nc1nc(N2CCOCC2)nc(N2CCOCC2)n1	APP 5UTR inh 62.9
CC[n+]1c(C)n(-c2ccccc2)c2ccc(C(=O)OC)cc21	BaF3 parental 55, Ba/F3 V617F tox 36
CN(C(=O)c1ccccc1F)C(c1ccccc1)c1ccccc1	none (no result: BaF3 parental, Ba/F3 V617F tox, APP 5UTR inh)
COCCn1c(SCC(=O)/C=C2\N(C)c3ccccc3C2(C)C)nnc1-c1ccncc1	BaF3 parental 34, Ba/F3 V617F tox 32
CC(=O)/C=C/n1c(=S)oc2ccccc21	APP 5UTR inh 86.6
CC1C/C(=C\c2cccnc2)C(=O)/C(=C/c2cccnc2)C1 (stereo not given)	APP 5UTR inh 96 (no result: aSyn 5UTR inh)
COc1cccc(C(=O)NC2CCCN(C3Cc4ccccc4C3)C2)c1OC (stereo not given)	none (no result: BaF3 parental, Ba/F3 V617F tox, APP 5UTR inh)
O=C(NCCc1ccc(Cl)cc1)C1CCC(CNc2nc(=S)[nH]c3ccccc23)CC1 (stereo not given)	aSyn 5UTR inh 64.5
O=C(NC(Cc1ccccc1)C(=O)O)/C(=C\c1ccccc1F)NC(=O)c1ccccc1 (stereo not given)	none
COc1cccc(/C=N/NC(N)=S)c1OCc1ccccc1Cl	none
CCCN(CCC)C1=CC(=[N+]2CCCC2)CC(C)(C)C1	BaF3 parental 72, Ba/F3 V617F tox 88
Brc1ccc(-c2c[n+]3c(n2-c2ccccc2)SCC3)cc1	BaF3 parental 59, Ba/F3 V617F tox 64 (no result: APP 5UTR inh)
O=C1CC(C(=O)N2CCN(S(=O)(=O)c3cccc(F)c3)CC2)CN1Cc1ccccc1Cl (stereo not given)	none (no result: BaF3 parental, Ba/F3 V617F tox, APP 5UTR inh, IEC-6 tox, KLF5 inhibitor)
CCCCCCCCCCCCCCCC[n+]1cccc(C(=O)N(CC)CC)c1	BaF3 parental 62, Ba/F3 V617F tox 59
O=Cc1c(-c2ccccc2)cc2oc3ccccc3cc1-2	none (no result: BaF3 parental, Ba/F3 V617F tox, APP 5UTR inh)
Cc1cc(C)c(NC(=O)C2CCCO2)c(C)c1NC(=O)C1CCCO1 (stereo not given)	none (no result: BaF3 parental, Ba/F3 V617F tox, APP 5UTR inh)
O=C(CCN1C(=O)c2ccccc2S1(=O)=O)Nc1ccccc1	BaF3 parental 61.9, Ba/F3 V617F tox 47.8
CC(=O)Nc1cccc(C(=O)/C=C/c2ccc(/C=C/C(=O)c3cccc(NC(C)=O)c3)cc2)c1	APP 5UTR inh 92
Fc1ccccc1CNc1ncnc2sccc12	none (no result: BaF3 parental, Ba/F3 V617F tox, APP 5UTR inh)
Cc1[nH]c2ccccc2c1/C=N/n1cnnc1	none
COc1cc(/C=N/NS(=O)(=O)c2ccc(C)cc2)ccc1OCc1cccc(C(=O)O)c1	aSyn 5UTR inh 89.8
CC[N+]1=C(C)C(C)(C)c2cc(C)ccc21	BaF3 parental 72.2, Ba/F3 V617F tox 64.5
CC(C)CN(C(=O)COC(=O)Cc1cccc2ccccc12)c1c(N)n(Cc2ccccc2)c(=O)[nH]c1=O	none (no result: BaF3 parental, Ba/F3 V617F tox, APP 5UTR inh, IEC-6 tox, KLF5 inhibitor)
Cc1ccc2c(c1)C(=O)C(=O)N2CCCOc1ccccc1	none
O=C(/C=C/c1ccc(F)cc1)NC(=S)Nc1ccccc1	none (no result: BaF3 parental, Ba/F3 V617F tox, APP 5UTR inh)
CC(=O)Nc1ccc(NC2=C(Cl)C(=O)c3ccccc3C2=O)cc1	APP 5UTR inh 89.0
Cc1nc(CN(C)C(=O)c2cc(COc3ccc4ncccc4c3)on2)cs1	BaF3 parental 38
COc1ccc(/C=N/N(C)C2=NS(=O)(=O)c3ccccc32)cc1	none (no result: BaF3 parental, Ba/F3 V617F tox, APP 5UTR inh)
Cc1ccc(NC(=O)O/N=C/c2c(C)nn(C(C)(C)C)c2C)cc1Cl	aSyn 5UTR inh 76.9 (no result: APP 5UTR inh)
COc1ccc(N(CC(=O)Nc2ccc(OC)cc2OC)S(=O)(=O)c2ccccc2)cc1	none
Cc1ccc2[nH]c3c(=O)n(CC(=O)NCCCN4CCN(c5ccc(F)cc5)CC4)ncc3c2c1	none (no result: BaF3 parental, Ba/F3 V617F tox, APP 5UTR inh)
CC(C)CNC(=O)c1c(F)c(F)c(F)c(F)c1F	BaF3 parental 73.6
Nc1ncnc2c1ncn2[C@@H]1O[C@H](CO)C[C@@H]1O	IEC-6 tox 66 (no result: APP 5UTR inh)
C=CCOc1ccc(C2=NOC(C(=O)Nc3ccc4c(c3)OCCO4)C2)cc1OC (stereo not given)	none (no result: BaF3 parental, Ba/F3 V617F tox, APP 5UTR inh)
Cc1ccc2nc(Cl)c(-c3ccccc3)cc2c1	aSyn 5UTR inh 74 (no result: BaF3 parental, Ba/F3 V617F tox, APP 5UTR inh, IEC-6 tox, KLF5 inhibitor)
CC(CCc1ccccc1)NC(=O)C1CCN(S(=O)(=O)N2CCOCC2)CC1 (stereo not given)	BaF3 parental 91.0
c1ccc2c(c1)CCN(c1nc3cc4c(cc3s1)OCCO4)C2	aSyn 5UTR inh 75.1
Cc1cc(C)cc(NC(=O)C(=O)NCC2CCCN2S(=O)(=O)c2cccs2)c1 (stereo not given)	none (no result: BaF3 parental, Ba/F3 V617F tox, APP 5UTR inh, IEC-6 tox, KLF5 inhibitor)
O=c1[nH]c2cc(S(=O)(=O)CCO)ccc2o1	none (no result: APP 5UTR inh)
CCn1c(NN)nc2sc3c(c2c1=O)CCC3	none (no result: aSyn 5UTR inh)
CC1=Nc2cc(C(=O)NCCCN3CCN(C)CC3)ccc2Sc2ccc(C)cc21	none (no result: BaF3 parental, Ba/F3 V617F tox, APP 5UTR inh)
FC(F)(F)c1cc(Oc2ccccc2Cl)nc(-c2ccccn2)n1	aSyn 5UTR inh 64.2
COc1ccnc(N=CNOCc2cccc(Cl)c2Cl)c1C#N	none
O=C1NC(=O)/C(=C/c2cccc([N+](=O)[O-])c2)N1	none (no result: APP 5UTR inh)
CCS(=O)(=O)N1CCCC(c2nc(-c3cccc(OC)c3)no2)C1 (stereo not given)	BaF3 parental 96
CC(C)(C)NC(=O)C(c1ccccn1)N(C(=O)c1csnn1)C1CCCC1 (stereo not given)	none (no result: APP 5UTR inh)
O=C(NC(=S)Nc1ccccc1Br)C1CCC1	none (no result: BaF3 parental, Ba/F3 V617F tox, APP 5UTR inh)
OCCN1CCN(CC(O)COc2ccc(C34CC5CC(CC(C5)C3)C4)cc2)CC1 (stereo not given)	aSyn 5UTR inh 84.9
COc1ccc(C2/C=C\CN(C(=O)Nc3ccc(C(F)(F)F)cc3)CC(=O)N2Cc2ccc(F)cc2)cc1 (stereo not given)	aSyn 5UTR inh 71.4 (no result: BaF3 parental, Ba/F3 V617F tox, APP 5UTR inh, IEC-6 tox, KLF5 inhibitor)

Source: PubChem
